High-throughput results (PubChem BioAssay)
D1 ag: Allosteric Agonists of the Human D1 Dopamine Receptor: qHTS; actives 1% (n = 360,000); HEK293 T-REx D1 cells, calcium flux, agonist mode; activation, % at 2 µM; D(1A) dopamine receptor (Homo sapiens), P21728
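Tetracycline-induced HEK293 TREx D1 cells, force-coupled to calcium signalling, were dye-loaded with a no-wash calcium kit. Compound was pin-added after a 10 s baseline. Fluorescence was read kinetically at 1 cycle/s for 180 s, with calcium rises flagged as agonism.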
D1 antagonist: Antagonist of Human D 1 Dopamine Receptor: qHTS. HEK293 TREx D1 cells, calcium flux, dopamine EC80; active compounds read low. D(1A) dopamine receptor (Homo sapiens), P21728. actives 3.2% (n = 360,000). activity change, negative = inhibition, % at 10 µM; in the data active = activity change below about -30%
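Antagonism measured as reduced calcium response to an EC80 dopamine addition following 180 s compound pre-read; cells were inducible HEK293 Trex D1 plated overnight at 30 C, read kinetically at 1 cycle/sec.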
TRHR enhancer: qHTS for Small Molecule Agonists and Allosteric Enhancers of Human TRH Receptor: Primary Screen for Enhancers; TRHR cells, fluo-8 calcium fluorescence, EC20 TRH enhancement; actives 0.66% (n = 360,000); Thyrotropin-releasing hormone receptor (Homo sapiens), P34981; enhancement, % at 2 µM; AID 493056, 2011; in the data active = enhancement above about 30%
Target sequence (P34981 whole entry, looked up): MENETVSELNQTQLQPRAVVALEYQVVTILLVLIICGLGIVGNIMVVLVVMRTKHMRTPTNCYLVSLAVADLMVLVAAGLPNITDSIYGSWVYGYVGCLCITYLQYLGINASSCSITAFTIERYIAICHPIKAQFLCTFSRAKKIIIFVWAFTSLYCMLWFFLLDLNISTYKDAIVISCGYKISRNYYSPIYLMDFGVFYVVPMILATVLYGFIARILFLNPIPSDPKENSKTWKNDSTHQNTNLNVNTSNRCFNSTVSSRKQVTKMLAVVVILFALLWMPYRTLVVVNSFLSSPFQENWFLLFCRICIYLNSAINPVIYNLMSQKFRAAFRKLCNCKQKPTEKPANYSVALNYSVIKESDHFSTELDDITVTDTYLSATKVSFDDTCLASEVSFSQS
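TRHR-expressing cells loaded with fluo-8 calcium dye were read kinetically (ex 480/em 530) during compound addition, then stimulated with an EC20 of TRH (10 nM final). Enhancement of the Gq-mediated intracellular calcium response was scored.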
D1 PAM: Potentiators of Human D1 Dopamine Receptor: qHTS. potentiation, % at 10 µM. HEK293 TREx D1 cells, calcium flux, dopamine EC20 potentiation. D(1A) dopamine receptor (Homo sapiens), P21728. actives 0.036% (n = 360,000); in the data active = potentiation above about 30%
TRHR ag: qHTS for Small Molecule Agonists and Allosteric Enhancers of Human TRH Receptor: Primary Screen for Agonists | Thyrotropin-releasing hormone receptor (Homo sapiens), P34981 | TRHR cells, calcium flux fluo-8, FDSS agonist mode | activation, % at 2 µM | actives 0.18% (n = 360,000) | AID 493084, 2011
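Fluo-8-loaded TRHR cells; 10 s baseline, compound added, kinetic Ca2+ fluorescence read 1/s, agonist mode.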
Of the large screens only hits and unclear results are named; the others gave an inactive call; ! = not confirmed by another sample. Sampled rows, rich in hits. Any-hit rate of the full collection: about 4.7%. Cut-off read from the data, not from the text of the source, unless noted: active = activation above about 30%; inactive = the rest.

O=C(CN1CCN(C(=O)C2CCCO2)CC1)Nc1ccc(Cl)cc1 (stereo not given)	D1 antagonist -30
CC(C)CCNC(=O)C(=O)NCCC1=CCCCC1	D1 antagonist -46.9
COc1ccc(OC)c(CNC(=O)c2nn(-c3ccc(OC)c(Cl)c3)c(=O)c3c2c2ccccc2n3C)c1	none
Cc1cc(/C=C2\SC(=S)NC2=O)c(C)n1-c1cccc(O)c1	D1 ag 34
CCN(CC)CCCNC(=O)c1cc(Nc2ccc(OC)cc2OC)nc2ccccc12	none
Cc1ccc(NC(=O)C(Cc2ccccc2)NS(=O)(=O)c2cccc3nsnc23)c(C)c1 (stereo not given)	none
Cc1ccc(S(=O)(=O)CC2CSc3nnc(C)c(=O)n32)cc1 (stereo not given)	none
CC(C)c1ccc(OC(=O)c2cccc(S(=O)(=O)N3CCN(C)CC3)c2)cc1	none
CC1CN(C(=O)c2ccc(NS(=O)(=O)c3ccc(C(C)(C)C)cc3)cc2)CC(C)O1 (stereo not given)	D1 ag 35
COc1ccc(C)cc1S(=O)(=O)NC1CCCCCC1	none
COc1ccc(C(=O)NCCOc2cccc(Oc3ccccc3)c2)cc1OC	D1 antagonist -44
N#Cc1c(C(F)(F)F)cc(-c2ccco2)nc1SCc1ccccn1	D1 ag 31.3
Cc1cccc(C(=O)Nc2oc(-c3ccccc3)cc2C#N)c1	D1 antagonist -49
COc1cc(CNCc2ccc(OC)cc2OC)cc(OC)c1	none
Cc1ccccc1-c1nn2c(=O)cc(CN3CCN(C(=O)/C=C/c4ccccc4)CC3)nc2s1	D1 antagonist -31.6
Cc1ccc(-n2c(=O)c3c4c(sc3n(Cc3ccccc3C)c2=O)CCC4)cc1C	D1 antagonist -72.0
Cc1ccc(C)c(NC(=O)c2nc(S(C)(=O)=O)ncc2N(Cc2ccc(C(C)(C)C)cc2)Cc2ccco2)c1	none
COc1ccc(S(=O)(=O)NCCc2sc3nc(-c4ccc(C)cc4)nn3c2C)cc1C	none (no result: D1 antagonist)
Cn1ccsc1=NC(=O)c1ccccc1F	none
CCOC(=O)C1CCN(C(c2cccc(OC)c2)c2sc3nc(C)nn3c2O)CC1 (stereo not given)	D1 antagonist -31
CC(C)CN(C(=O)COc1ccc(-c2nnco2)cc1)C1CCS(=O)(=O)C1 (stereo not given)	D1 antagonist -47.2
COC(=O)c1ccc(C(=S)NCC2(N(C)C)CCCCC2)cc1	D1 ag 77.0, D1 antagonist -30.1
O=C1CCC(C(=O)OC(C(=O)Nc2cc(Cl)cc(Cl)c2)c2ccccc2)=NN1 (stereo not given)	none
O=C(COC(=O)COc1cccc(F)c1)NCCC1=CCCCC1	D1 antagonist -32
COc1ccc(N(C)C(=O)Cn2cc(S(=O)(=O)N3CCN(c4ccccc4F)CC3)c3ccccc3c2=O)c(OC)c1	none
CCOc1ccc(NS(=O)(=O)c2ccc(C(=O)N3CCN(c4ncccn4)CC3)cc2)cc1	none
CCCN(CCC)c1nc(N)nc(-c2cc(Cl)ccc2OC)n1	D1 antagonist -75.2
CCC1Oc2ccccc2N(CC(=O)NCCC2=CCCCC2)C1=O (stereo not given)	D1 antagonist -34
O=C(COc1ccc(C(=O)c2ccccc2)cc1)NCc1ccc(F)cc1	D1 antagonist -39
COc1ccc(Br)cc1C1CC(=O)N2CN(Cc3ccccc3)CSC2=C1C#N (stereo not given)	D1 antagonist -31
CC1CCCC(NC(=O)c2ccc(CNc3c(N4CCCC4)c(=O)c3=O)cc2)C1C (stereo not given)	D1 antagonist -32.1
CN(C)S(=O)(=O)c1cccc(COC(=O)c2cc([N+](=O)[O-])ccc2N2CCOCC2)c1	D1 antagonist -39
Cc1[nH]c2ccccc2c1C(=O)C(=O)NC1CC(=O)N(c2cccc(F)c2)C1 (stereo not given)	none (no result: D1 antagonist)
Cc1csc(CNc2ncnc3ccc(-c4ccco4)cc23)c1	D1 antagonist -39.3
CN1Cc2c(N3CCOCC3)nc3sc(C(=O)c4ccc(Br)cc4)c(N)c3c2CC1(C)C	D1 ag 34, D1 antagonist -49
Cc1ccc(N(C)S(=O)(=O)c2nnc(NC(=O)CC(C)C)s2)cc1	none
CC(C)(C)NC(=O)C1CCN(c2nc3ccccc3nc2C(F)(F)F)CC1	none
COc1ccc(NC(=O)Nc2nnc(N(CC(C)C)CC(C)C)s2)c(OC)c1	none
CCN(CC)c1ccc(S(=O)(=O)Nc2cc(Cl)ccc2Cl)cc1NC(=S)NC(=O)C1CCCC1	D1 antagonist -32
CCOC(=O)N1CCN(C(=O)COC(=O)Cc2ccc(OC)cc2)CC1	TRHR enhancer 33.8
COc1ccc(CCNC(=O)C(=O)NCC(c2cccs2)S(=O)(=O)c2ccc(C)cc2)cc1 (stereo not given)	none (no result: D1 antagonist)
Cn1nc(C(=O)NCc2cccs2)c2ccccc2c1=O	D1 antagonist -41
CCc1nc(SCC(=O)N2CCCCCC2)c2c(=O)n(C)c(=O)n(C)c2n1	D1 antagonist -34.1
O=C(COc1ccccc1)Nc1ccc(Cl)c(-c2nc3ncccc3o2)c1	D1 antagonist -44
CN1CCC(NC(=O)c2cc(-c3cccc(Br)c3)nc3ccccc23)CC1	D1 ag 38, D1 antagonist -35
CS(=O)(=O)c1ccc2nc(NC(=O)Nc3ccc(Cl)c(Cl)c3)sc2c1	none
O=C(Cn1ncc2c(Cl)cccc21)NCc1cccc(Br)c1	D1 antagonist -30.2
Cc1ccccc1OCC(=O)Nc1cc(-c2cccc(Br)c2)nn1-c1ccccc1	none
O=[N+]([O-])c1ccccc1S(=O)(=O)N1CCN(C2CCN(Cc3ccccc3)CC2)CC1	TRHR enhancer 31
Cc1ccc(NC(=O)c2cc(-c3ccccc3)nn2-c2ccccc2)cc1	none
Cc1cc(C)c(/C=C/c2onc(C)c2S(=O)(=O)N2CCC(C(=O)NCCc3ccccc3)CC2)c(C)c1	none
Cc1ccc2nc(N(Cc3cccnc3)C(=O)CCOc3ccccc3)sc2c1	none (no result: D1 antagonist)
Cc1ccc(C2CC(=O)Oc3cc(O)ccc32)cc1 (stereo not given)	D1 antagonist -30
Cc1ccc2nc(NS(=O)(=O)c3ccc(Cl)cc3)c(Nc3ccc(C(=O)O)cc3)nc2c1	none
Cc1ccc(S(=O)(=O)N2CCCN(S(=O)(=O)c3ccc(C)cc3)CC2)cc1	D1 antagonist -34.4
CC1C(=O)N2CCCc3cc(S(=O)(=O)Nc4ccccc4C(N)=O)cc1c32 (stereo not given)	TRHR enhancer 32
